Out of some 340,000 compounds screened, about 6,900 (2%) were called active. Rule as the data show it: active = inhibition above about 30%; inactive = below that, where a call was filed. Only a selection was taken, and actives are over-represented in it overall.
target: D(2) dopamine receptor (Homo sapiens) (UniProt P14416); assay: HTS Assay for Allosteric Antagonists of the Human D2 Dopamine Receptor: Primary Screen for Antagonists; conditions: HEK293 TREx D2 cells, calcium flux, dopamine EC80; at 10 µM; hits give high values; also: 0% is about no effect
Procedure, shortened: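 Tetracycline-induced HEK293 T-REx cells expressing D2 force-coupled to calcium signalling were dye-loaded, exposed to compound for 180 s, then challenged with an EC80 of dopamine; calcium flux was followed kinetically for a further 180 s.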

Chain of D(2) dopamine receptor (Homo sapiens) (P14416 whole entry, looked up): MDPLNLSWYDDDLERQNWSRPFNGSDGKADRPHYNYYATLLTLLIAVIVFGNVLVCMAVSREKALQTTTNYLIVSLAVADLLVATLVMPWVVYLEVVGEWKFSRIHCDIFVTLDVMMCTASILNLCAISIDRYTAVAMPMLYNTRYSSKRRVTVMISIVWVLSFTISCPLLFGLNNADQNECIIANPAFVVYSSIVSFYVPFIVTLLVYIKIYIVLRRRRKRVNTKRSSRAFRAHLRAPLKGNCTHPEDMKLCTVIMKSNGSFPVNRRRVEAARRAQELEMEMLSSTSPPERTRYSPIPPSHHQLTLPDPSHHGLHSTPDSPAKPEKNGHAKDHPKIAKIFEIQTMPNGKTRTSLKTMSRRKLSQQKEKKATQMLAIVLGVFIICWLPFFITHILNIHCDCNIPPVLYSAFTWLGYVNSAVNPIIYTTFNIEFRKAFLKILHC

inhibition, inactive:
CC(NC(=O)c1ccccc1F)c1cccc2ccccc12 (stereo not given) 10.4%, COc1ccccc1-c1sc2ccccc2c1-c1ccc(Br)nc1 7.5%, Cc1onc(C(=O)NN)c1-c1csc(COc2ccccc2)n1 20.6%, Cc1ccc(NC(=S)N(CCCN2CCCC2)Cc2cccn2Cc2ccc(Cl)cc2)cc1 3.46%, COc1ccc(-c2nc3ccccc3c(=O)n2CCc2ccc(O)cc2)cc1 -13.4%, CN(C)C(=O)c1ccc(NC(=O)COC(=O)c2cc3c(s2)CCCCC3)cc1 -7.26%, Cc1ccc(NC(=O)OCCNC(=O)c2ccncc2)cc1 -36.9%, CCC1CCC2(CC1)NC(=O)N(CC(=O)Nc1ccc(OC)cc1)C2=O (stereo not given) 21.9%, CCn1cc(C(=O)N2CCN(C3CCCCC3)CC2)c2cc(OC)c(OC)cc2c1=O 2.69%, N#Cc1ccc(CSc2ncccn2)cc1 -5.83%, Cc1noc(C)c1COc1ccc(C(=O)NCCOc2ccccc2)cc1 -11%, COc1ccc(Cl)cc1NC(=O)CN(C)C(=O)c1ccc2n[nH]nc2c1 -5.47%, CSCCC(NC(=O)c1ccccc1)C(=O)N1CCN(Cc2ccc(Cl)cc2)CC1 (stereo not given) -14.3%, Cc1ccc(OCC(=O)N2CCN(S(=O)(=O)c3ccc(Cl)s3)CC2)cc1C -12%, COc1cc(-c2nnn(CC(=O)NCc3ccccc3)n2)cc(OC)c1OC -2.02%, Cc1csc(=O)n1CCC(=O)OCC(=O)NNC(=O)c1ccc(Br)cc1 -9.52%, O=C(O)CSc1ccc(S(=O)(=O)N2CCCC2)cn1 -7.84%, O=C(NNC(=S)NC1CCCCC1)c1ccccc1Cl -5.96%, Cc1cc(C)cc(NC(=O)COC(=O)c2cc(C)oc2C)c1 -1.43%, CCC(c1nnc(SCC(=O)NNC(=O)c2ccccc2)n1Cc1ccccc1)N(C)C (stereo not given) -24.9%, N/C(Cc1ccc([N+](=O)[O-])cc1)=N\OC(=O)C1CCCCC1 2.32%, CC(=O)Nc1ccc(S(=O)(=O)NC(C)C(=O)OCCOc2ccc(F)cc2)cc1 (stereo not given) 8.18%, CC(C)N(Cc1nnc(-c2ccccc2Br)o1)C(=O)c1cc(Cl)nc2ccccc12 -0.847%, O=C(NCCc1ccco1)C(=O)NCCC1CCCCN1S(=O)(=O)c1ccccc1 (stereo not given) -16%, CCOC(=O)N1CCC(Nc2c(NCCN3CCN(c4cccc(Cl)c4)CC3)c(=O)c2=O)CC1 -2.93%, CCOc1ccc2oc(C(=O)N(CC)CC(=O)Nc3ccc(NC(C)=O)cc3)c(C)c2c1 -21.5%, CCC(C)N(C(=O)Cn1nc(C)c([N+](=O)[O-])c1C)C1CCS(=O)(=O)C1 (stereo not given) 15.9%, C=CCN(c1ccc(C(=O)Nc2cc(C)cc(C)c2)cc1)S(C)(=O)=O -5.69%, CN(CC(=O)Nc1ccc(Cl)c(C(F)(F)F)c1)C(=O)CCC(=O)c1ccccc1 5.01%, CC(Oc1ccc(F)cc1)C(=O)Nc1cc(S(=O)(=O)N2CCOCC2)ccc1N1CCN(C)CC1 (stereo not given) -1.88%, Cc1ccc(N(C(=O)CC2NC(=O)NC2=O)C2(C(=O)NC3CCCC3)CCCCC2)cc1 (stereo not given) -9.9%, C=CCC(NC(=O)Cc1ccccc1)C(=O)NCCC (stereo not given) 1.08%, CC(C)Cc1nnc(NC(=O)CCNC(=O)c2ccccc2Cl)s1 -3.78%, CN(c1ccccc1)S(=O)(=O)c1cccc(NC(=O)Cc2ccc(Cl)cc2)c1 -11.8%, Cc1cccc(OCC(O)CN2CCN(CCN3C(=O)c4cccc5cccc(c45)C3=O)CC2)c1C (stereo not given) -17.4%, S=C(Nc1cccc(Cl)c1)Nc1ccc2cn[nH]c2c1 -2.72%, CCOc1ccc(C(=O)CCC(=O)Nc2ccncc2)cc1 -7.41%, CC12CCC(=O)N1C(C(=O)NCCN1C(=O)S/C(=C\c3ccccc3F)C1=O)CS2 (stereo not given) -9.13%, CCc1ccc(OCC(O)CN2CCN(CCO)CC2)cc1 (stereo not given) -7.21%, O=S(=O)(c1ccc(SCc2ccc(Br)cc2)nc1)N1CCOCC1 -7.49%, CC(=O)Nc1cccc(/C(C)=N/NC(=O)c2c(-c3ccccc3Cl)noc2C)c1 -13%, COc1ccc(C(=O)NC2CC2)cc1OC1CCN(Cc2ccc(SC)cc2)CC1 2.51%, CN(C)C1=NC[C@H](Cc2ccccc2)N1CCc1ccc(F)cc1 -4.3%, COc1ccccc1C(=O)Nc1ccc(C)c(S(=O)(=O)N2CCCCC2)c1 9.57%, CC1CN(C2CCN(C(=O)COc3ccccc3)CC2)CC(C)O1 (stereo not given) -12.1%, C[C@H](NC(=O)c1ccccc1Cl)C(=O)OCC(=O)N1CCN(c2ccccc2)CC1 8.27%, O=C(Nc1ccc2c(c1)OCO2)C1CC1(Cl)Cl (stereo not given) 4.68%, CCOc1ccc(S(=O)(=O)N2CCC(c3ccccc3)CC2)cc1C(=O)O -17.4%

inhibition, active:
Cc1c(C)c2c(OCC(=O)N[C@@H](C(=O)O)c3ccccc3)cc3c(c2oc1=O)CCC(C)(C)O3 30.5%, CCCCCCSc1nsc(N)n1 51.1%, Cc1ccc(Cl)cc1NC(=O)COC(=O)CC(C)(C)C 40.7%, COc1ccc(CN2CCN(Cc3cn(C)nc3-c3ccccc3)CC2CCO)c(C)c1C (stereo not given) 33.2%, O=C(COc1ccc(Br)cc1F)NC1CCN(Cc2ccccc2)CC1 52.9%, CCNS(=O)(=O)c1ccc(NC(=O)Nc2cccc(C(F)(F)F)c2)cc1 38.4%, CCOc1ccccc1/C=c1\sc2nc(-c3ccco3)nn2c1=O 33.5%, COc1cccc(C2CC(c3cccs3)=NN2C(=O)CSC2=NCCS2)c1OC (stereo not given) 31.4%, COc1ccc(NC(=O)CC2SC(N3CCCCC3)=NC2=O)cc1OC (stereo not given) 40.6%, CC(C)[C@@H](NC(=O)OC(C)(C)C)C(=O)NCC1CCC(C(=O)N[C@@H](Cc2ccccc2)C(=O)O)CC1 (stereo not given in full) 31.8%, O=C(COC(=O)CCCSc1nc2ccccc2[nH]1)Nc1ccc(Oc2ccccc2)cc1 38.2%, Cc1c(C(=O)Nc2cccc(-c3nnc4n3CCCCC4)c2)oc2ccccc12 60%
